Results on nine molecules are retold here after PubChem BioAssay.

Test [1] can be described thus: compound effects on lung adenocarcinoma cell viability – A549, calcein-AM fluorescence, 48 h, basal, profiling panel (AID 1162). Also: test concentration not given here. As to conditions: higher = more signal.
Test [2] is described as follows: compound effects on differentiated 3T3-L1 adipocyte viability – cell-based, 3T3-L1 adipocytes, calcein-AM fluorescence, 48 h, basal, profiling panel (AID 1163). Also: test concentration not given here. The settings on record: 3T3-L1 adipocytes viability, higher = more signal.
Test [3] can be described thus: compound effects on hepatocellular carcinoma cell viability – HepG2, calcein-AM fluorescence, 48 h, basal, profiling panel (AID 1164). Also: test concentration not given here. As to conditions: higher = more signal.
Test [4] in a line: compound effects on multiple myeloma cell viability – MM1S, calcein-AM fluorescence, 48 h, basal, profiling panel (AID 1165). Also: test concentration not given here. As to conditions: higher = more signal.
A short description of test [5]: calcein-AM signal in unstimulated myeloma cells – cell-based, calcein-AM fluorescence, 48 h, PK04 Diversity Set, profiling panel (AID 1166).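 Also: cells grown under basal conditions without added stimulus; test concentration not given here.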 As to conditions: RPMI8226 myeloma viability, higher = more signal.
A short description of test [6]: JC-1 mitochondrial signal, unstimulated HepG2 cells – cell-based, JC-1 fluorescence, 24 h, 100 nL compound, profiling panel (AID 1167). Also: test concentration not given here. The settings on record: HepG2 mitochondrial potential, higher = more signal.
Test [7] can be described thus: JC-1 mitochondrial signal, unstimulated adipocytes – cell-based, JC-1 fluorescence, 3T3-L1 adipocytes, 24 h, 100 nL compound, profiling panel (AID 1168). Also: test concentration not given here. As to conditions: JC-1 mitochondrial fluorescence, higher = more signal, called active from +8 up or from −8 down.
The nature of test [8]: JC-1 mitochondrial signal, unstimulated myeloma cells – cell-based, JC-1 fluorescence, RPMI8226, 24 h, 100 nL compound, profiling panel (AID 1169). Also: test concentration not given here. The settings on record: JC-1 mitochondrial potential fluorescence, higher = more signal.
A short description of test [9]: JC-1 mitochondrial signal, unstimulated MM1S myeloma – cell-based, JC-1 fluorescence, 24 h, 100 nL compound, profiling panel (AID 1170). Also: test concentration not given here. The settings on record: MM1S mitochondrial potential, higher = more signal.
A short description of test [10]: resazurin metabolic signal in A549 cells – cell-based, resazurin fluorescence, 24 h, PK04 Diversity Set, profiling panel (AID 1171). Also: test concentration not given here. The settings on record: A549 viability, higher = more signal, called active from +8 up or from −8 down.
Test [11] in a line: resazurin metabolic signal in HepG2 cells – cell-based, resazurin fluorescence, 24 h, PK04 Diversity Set, profiling panel (AID 1172). Also: test concentration not given here. The settings on record: HepG2 viability, higher = more signal. In general terms: Resazurin is reduced to fluorescent resorufin, in cell work by metabolically active cells.
Test [12] is described as follows: budding yeast growth changes without added modifier – OD600, strain BY4716, 24 h, basal condition, primary screen (AID 1173). As to conditions: S. cerevisiae BY4716 growth, OD600, 24 h; higher = more signal, called active from +8 up or from −8 down.
The nature of test [13]: viability profiling in MM1S myeloma cells – cell-based, resazurin fluorescence, basal, 24 h, PK04 Diversity Set, profiling panel (AID 1174). Also: test concentration not given here. The settings on record: higher = more signal, called active from +8 up or from −8 down.
Test [14] has as its target Dihydroorotate dehydrogenase (quinone), mitochondrial (Plasmodium falciparum (isolate 3D7)) (UniProt Q08210). Briefly: inhibition of P. falciparum DHODH – biochemical, C-terminal His tag, absorbance 600 nm, primary screen (AID 1175).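 Also: recombinant parasite enzyme with a five histidine tag at its C terminus; test concentration not given here.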 The settings on record: PfDHODH enzyme, DCIP absorbance 600 nm; higher = more signal, called active from +8 up or from −8 down.
The nature of test [15]: inhibition of PAO1 biofilm formation – strain PAO1, LB-PBS medium, absorbance 600 nm, primary screen (AID 1176). Also: test concentration not given here. As to conditions: P. aeruginosa PAO1 growth/biofilm, A600, 12 h; higher = more signal.
Test [16] in a line: growth modulation of vineyard yeast isolate – strain RM11-1a, OD600, basal, 24 h, primary screen (AID 1177).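 Also: cultures grown under basal conditions with no added stressor; test concentration not given here.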 The settings on record: S. cerevisiae RM11-1a growth, OD600, 24 h; higher = more signal, called active from +8 up or from −8 down.
A short description of test [17]: growth of efflux-deficient E. coli DRC39 – strain DRC39, OD650, 24 h, E. coli filamentation inducers, primary screen (AID 1178).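 Also: growth measured as culture turbidity by optical density at 650 nm; test concentration not given here.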 The settings on record: E. coli DRC39 acrAB, higher = more signal, called active from +8 up or from −8 down.
Test [18] can be described thus: growth of efflux-deficient E. coli DRC39 – strain DRC39, OD650, 48 h, E. coli filamentation inducers, primary screen (AID 1179).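 Also: screen aims at cell division blockers that make cells filament.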 As to conditions: E. coli DRC39 delta-acrAB growth, higher = more signal, called active from +8 up or from −8 down.
Test [19] in a line: viability profiling in RPMI8226 myeloma cells – cell-based, resazurin fluorescence, basal, 24 h, PK04 Diversity Set, profiling panel (AID 1180).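 Also: RPMI8826 multiple myeloma cell line at 5000 cells per well; test concentration not given here.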 The settings on record: higher = more signal.
Test [20] addresses E3 ubiquitin-protein ligase XIAP (Homo sapiens) (UniProt P98170). Put plainly: small molecules binding XIAP protein – biophysical, small-molecule microarray, fluorescence 635 nm, primary screen (AID 1181).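 Also: score merges 667 nm emission and signal to noise over triplicate slides.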 The settings on record: higher = more signal.

SMILES strings stand for the structures. Calls of active or inactive are those of the source. Unless noted, no rule for the calls is given here.

E3 ubiquitin-protein ligase XIAP (Homo sapiens), sequence (P98170 whole entry, looked up): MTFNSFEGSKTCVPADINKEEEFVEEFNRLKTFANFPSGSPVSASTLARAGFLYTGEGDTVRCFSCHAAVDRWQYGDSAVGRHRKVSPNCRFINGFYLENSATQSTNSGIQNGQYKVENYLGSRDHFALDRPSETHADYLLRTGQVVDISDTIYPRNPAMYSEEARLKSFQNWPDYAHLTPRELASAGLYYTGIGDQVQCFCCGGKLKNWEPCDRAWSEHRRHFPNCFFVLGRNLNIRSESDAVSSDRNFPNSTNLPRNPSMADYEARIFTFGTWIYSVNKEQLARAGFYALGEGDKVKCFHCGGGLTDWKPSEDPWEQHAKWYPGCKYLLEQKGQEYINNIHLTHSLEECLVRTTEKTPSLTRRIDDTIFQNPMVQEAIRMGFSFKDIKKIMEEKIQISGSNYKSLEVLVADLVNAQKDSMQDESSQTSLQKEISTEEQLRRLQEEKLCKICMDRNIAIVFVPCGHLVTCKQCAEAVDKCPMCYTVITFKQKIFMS
Dihydroorotate dehydrogenase (quinone), mitochondrial (Plasmodium falciparum (isolate 3D7)), sequence (Q08210 whole entry, looked up): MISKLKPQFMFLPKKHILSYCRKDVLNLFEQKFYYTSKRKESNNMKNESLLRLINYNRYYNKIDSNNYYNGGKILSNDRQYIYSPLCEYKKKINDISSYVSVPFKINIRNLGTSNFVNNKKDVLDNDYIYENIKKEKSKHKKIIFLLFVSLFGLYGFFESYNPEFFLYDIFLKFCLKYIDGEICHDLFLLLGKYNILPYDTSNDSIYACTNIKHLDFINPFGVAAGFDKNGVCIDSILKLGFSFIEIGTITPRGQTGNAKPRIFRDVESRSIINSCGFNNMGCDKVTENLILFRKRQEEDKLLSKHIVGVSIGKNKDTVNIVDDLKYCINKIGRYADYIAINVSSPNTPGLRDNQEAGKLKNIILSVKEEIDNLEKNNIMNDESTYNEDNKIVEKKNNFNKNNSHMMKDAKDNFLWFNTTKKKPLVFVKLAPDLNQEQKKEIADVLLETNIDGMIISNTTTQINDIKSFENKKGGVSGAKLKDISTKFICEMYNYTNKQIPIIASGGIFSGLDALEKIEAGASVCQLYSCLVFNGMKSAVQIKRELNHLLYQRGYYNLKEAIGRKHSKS

With `COC(=O)[C@@]1(Cc2ccccc2)[C@H]2c3cc(C(=O)N(C)C)n(CCn4cc([N+](=O)[O-])nc4C)c3C[C@H]2CN1C(=O)c1ccccc1`, the z-score in test [1] is -0.461; in test [2] it was 0.297; in test [3], -1.17; in [4] it was 0.506; in test [5], 0.911; in test [6] it was 0.547. Further, the z-score in test [7] is 0.0518 (inactive); in test [8], -0.0192; in test [9], 0.377; in [10] it was -0.0815 (inactive); in [11], 0.002; in test [12], 0.815 (inactive). Also, the z-score was -0.271 (inactive) in test [13]; 1.41 (inactive) in [15]; -0.68 (inactive) in test [16]; -0.211 (inactive) in test [17]; 0.145 (inactive) in test [18]; 0.413 in test [19]. The composite z-score is -0.831 (inactive) in test [14] and 1.01 in test [20].

`C=CCNC(=O)[C@@H]1[C@H]2C(=O)O[C@H](c3ccccc3)[C@H](c3ccccc3)N2[C@H](c2ccc(O)cc2)[C@@]12C(=O)Nc1ccc(C#CCC(C(=O)OC)C(=O)OC)cc12`: the z-score in test [1] is -0.399; in [2] it was -0.937; in test [3] it was -0.6; in test [4] it was -3.31; in [5] it was -4.52; in test [6] it was -1.76. Further, the z-score was -0.271 (inactive) in test [7]; -1.25 in test [8]; -2.23 in test [9]; -0.395 (inactive) in [10]; -0.0043 in [11]; 1.12 (inactive) in test [12]. For the same molecule, the z-score in test [13] was -6.93 (inactive); in [15], 1.54 (inactive); in test [16], 1.4 (inactive); in test [17], -0.0975 (inactive); in test [18] it was -0.112 (inactive); in test [19], -5.23. Further, the composite z-score in test [14] was -6.73 (inactive); in test [20], -0.274.

As to `C[C@@]12COC[C@]13C=C(Br)[C@H](C2)[C@@]1(CO1)C3=O`, the z-score in test [1] is 0.109; in test [2], -0.245; in test [3], -0.318; in test [4], -1.75; in test [5] it was -0.31; in test [6], -1.47. Also, the z-score was -0.24 (inactive) in [7]; 0.253 in test [8]; -1.12 in [9]; -0.557 (inactive) in [10]; 0.138 in test [11]; -1.38 (inactive) in test [12]. Moreover, the z-score is -0.0295 (inactive) in test [13]; -0.259 (inactive) in test [15]; -0.187 (inactive) in [16]; -0.651 (inactive) in test [17]; -0.534 (inactive) in test [18]; 0.219 in test [19]. Moreover, the composite z-score in [14] was -0.658 (inactive); in test [20] it was -0.154.

With `COCCOC(=O)N1C(=O)[C@@]2(c3cc(C#CCCO)ccc31)[C@H](C(=O)N1CCCCCCC1)[C@H]1C(=O)O[C@H](c3ccccc3)[C@H](c3ccccc3)N1[C@@H]2c1ccccc1OCCO`, the z-score was 0.862 in test [1]; 1.45 in [2]; 0.566 in [3]; -2.12 in test [4]; -1.62 in [5]; -0.292 in [6]. For the same molecule, the z-score in test [7] was -0.0643 (inactive); in test [8] it was -0.815; in test [9], -0.513; in test [10] it was 1 (inactive); in test [11], -0.0873; in [12], 0.348 (inactive). Also, the z-score in test [13] is 0.413 (inactive); in test [15] it was 0.898 (inactive); in test [16], 0.881 (inactive); in test [17] it was -0.759 (inactive); in [18] it was -0.359 (inactive); in test [19], 0.3. The composite z-score in test [14] was -0.0989 (inactive); in test [20], 0.113.

For `COc1ccc(C(=O)Nc2cccc(CN3C(=O)[C@@]4(O[C@@H](CC(=O)N(CCO)Cc5ccccc5)[C@H]([Si](C)(C)c5ccc(OC)cc5)[C@H]4C)c4ccccc43)c2)cc1`, the z-score is -0.269 in test [1]; 1.36 in test [2]; -1.39 in test [3]; -0.696 in test [4]; -4.07 in test [5]; 0.672 in test [6]. In addition, the z-score is 2.67 (inactive) in test [7]; -0.865 in test [8]; -0.789 in test [9]; -2.23 (inactive) in [10]; -0.0246 in test [11]; 0.062 (inactive) in test [12]. Also, the z-score in test [13] was -2.3 (inactive); in test [15], 0.711 (inactive); in test [16], 0.621 (inactive); in [17], 0.289 (inactive); in test [18], 0.45 (inactive); in test [19], -2.67. In addition, the composite z-score was -2.25 (inactive) in test [14] and -0.0365 in [20].

Regarding `[N-]=[N+]=NCc1ccccc1C[C@@]1(C(=O)N2CCCCC2)N=C(c2ccc(OCCCO)cc2)O[C@@H]1c1ccccc1CN=[N+]=[N-]`, the z-score in test [1] was -0.683; in [2] it was -0.819; in test [3], 0.036; in test [4], -1.39; in test [5] it was -3.57; in [6] it was -0.357. The z-score in test [7] was -0.639 (inactive); in test [8], -1.17; in test [9] it was -1.64; in [10], 0.742 (inactive); in [11] it was -0.539; in test [12], 0.069 (inactive). For the same molecule, the z-score was -1.27 (inactive) in test [13]; 1.87 (inactive) in test [15]; 1.61 (inactive) in test [16]; 0.191 (inactive) in test [17]; 0.594 (inactive) in test [18]; -0.911 in [19]. Also, the composite z-score in [14] is 0.669 (inactive); in test [20], -0.117.

With `CC(C)C[C@@H]1NC(=O)CNC(=O)[C@@]23C(=O)N[C@@H](Cc4ccccc4)C2[C@H](C)[C@@]2(C)O[C@H]2C3/C=C/C/C=C\CNC1=O` (stereo not given in full), the z-score was -0.692 in test [1]; 0.404 in test [2]; -0.262 in [3]; 0.0565 in test [4]; -0.939 in test [5]; -0.513 in [6]. In addition, the z-score in test [7] was 0.00154 (inactive); in [8], -0.385; in test [9] it was -0.181; in test [10], 0.547 (inactive); in [11] it was 0.544; in test [12], 0.205 (inactive). Moreover, the z-score in test [13] was 0.339 (inactive); in [15], 1.31 (inactive); in [16], 0.0082 (inactive); in test [17], 0.387 (inactive); in [18] it was 0.394 (inactive); in test [19], 0.663. Also, the results for the composite z-score in [14] and in test [20] were 0.084 (inactive) and -0.164, respectively.

Turning to `O=C(O)[C@@H]1C[C@@H]2C(=O)N3CCC[C@H]3C(=O)N2[C@@H]1c1cccc(OCCO)c1`, the z-score is 0.0951 in test [1]; 0.717 in test [2]; -0.439 in test [3]; -0.456 in test [4]; -0.159 in test [5]; 0.591 in test [6]. Also, the z-score in test [7] is 0.283 (inactive); in [8], 0.817; in [9] it was 0.718; in test [10], -0.0326 (inactive); in test [11] it was -0.188; in test [12], -1.28 (inactive). In addition, the z-score was -0.447 (inactive) in test [13]; 0.547 (inactive) in [15]; 0.0761 (inactive) in test [16]; -0.185 (inactive) in test [17]; -0.685 (inactive) in test [18]; -0.0605 in test [19]. Moreover, the composite z-score in test [14] was -0.899 (inactive); in test [20], 0.338.

Turning to `C=C(/C(=C/C[C@@H](OC(=O)c1ccncc1)c1cccc(OCCO)c1)c1cnc2ccccc2c1)C(C)C`, the z-score was 0.509 in test [1]; 1.55 in test [2]; 0.0856 in test [3]; -2.52 in test [4]; -0.467 in test [5]; 1.42 in test [6]. For the same molecule, the z-score is -0.45 (inactive) in test [7]; -0.533 in test [8]; 0.817 in test [9]; 0.128 (inactive) in [10]; -0.118 in test [11]; -1.48 (inactive) in [12]. In addition, the z-score was -0.59 (inactive) in [13]; 1.86 (inactive) in [15]; 0.152 (inactive) in [16]; -0.192 (inactive) in test [17]; -0.284 (inactive) in [18]; 0.0866 in [19]. For the same molecule, the results for the composite z-score in test [14] and in test [20] were -5.68 (inactive) and 0.227, respectively.
